Measured values: PubChem BioAssay AID623911 (Vanderbilt High Throughput Screening Facility, 2012)
Screen size: about 2,100 compounds; about 770 (37%) were called active. This is one part of the list. Values without a mark were called inactive.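 How the source made its calls: active means by-eye trace score of 1 for enhancers or -1 for inhibitors, so actives lie on both sides (some results past the limit were not filed as active); inactive means score 0, or 3 fluorescent, or 4 baseline rise.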

Target: G protein-activated inward rectifier potassium channel 2 (Homo sapiens) + G protein-activated inward rectifier potassium channel 1 (Homo sapiens) (UniProt P48051+P48549)
Assay: GIRK1/2 thallium flux modulators, retest, confirmation, cell-based, HEK293 rmGlu8/hGIRK1/2, FluoZin-2 (AID 623911)
Details: HEK293 rmGlu8/hGIRK1/2, thallium flux FluoZin-2; actives lie on both sides; glutamate co-added at its EC20 level

G protein-activated inward rectifier potassium channel 2 (Homo sapiens) + G protein-activated inward rectifier potassium channel 1 (Homo sapiens), sequence (P48051 whole entry, looked up): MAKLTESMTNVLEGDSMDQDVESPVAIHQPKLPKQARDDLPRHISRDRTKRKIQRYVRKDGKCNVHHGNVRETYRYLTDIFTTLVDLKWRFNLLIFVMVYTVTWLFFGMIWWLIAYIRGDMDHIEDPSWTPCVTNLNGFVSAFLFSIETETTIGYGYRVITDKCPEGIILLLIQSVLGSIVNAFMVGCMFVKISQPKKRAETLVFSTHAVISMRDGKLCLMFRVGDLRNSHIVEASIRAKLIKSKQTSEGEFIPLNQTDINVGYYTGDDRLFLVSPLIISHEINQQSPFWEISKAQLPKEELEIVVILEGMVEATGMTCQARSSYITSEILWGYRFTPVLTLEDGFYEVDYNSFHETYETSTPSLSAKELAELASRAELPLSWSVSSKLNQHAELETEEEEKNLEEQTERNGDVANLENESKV
G protein-activated inward rectifier potassium channel 2 (Homo sapiens) + G protein-activated inward rectifier potassium channel 1 (Homo sapiens), sequence (P48549 whole entry, looked up): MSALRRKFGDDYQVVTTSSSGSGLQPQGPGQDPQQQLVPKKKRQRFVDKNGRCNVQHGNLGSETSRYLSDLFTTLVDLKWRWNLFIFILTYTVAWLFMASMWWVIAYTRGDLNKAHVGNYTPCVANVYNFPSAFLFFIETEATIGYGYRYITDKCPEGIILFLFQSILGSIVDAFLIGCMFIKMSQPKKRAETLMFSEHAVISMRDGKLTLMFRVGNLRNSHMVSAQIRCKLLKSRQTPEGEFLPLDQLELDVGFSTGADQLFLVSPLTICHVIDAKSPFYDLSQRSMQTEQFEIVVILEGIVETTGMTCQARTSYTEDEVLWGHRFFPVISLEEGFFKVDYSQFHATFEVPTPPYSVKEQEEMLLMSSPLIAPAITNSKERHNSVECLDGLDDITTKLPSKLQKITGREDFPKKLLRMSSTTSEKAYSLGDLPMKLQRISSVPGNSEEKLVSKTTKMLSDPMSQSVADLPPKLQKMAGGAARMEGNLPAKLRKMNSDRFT

Compound | manual score
O=C(c1ccccc1CCc1ccccc1)N1CCN(c2ccccn2)CC1 | -1 (active)
CCOC(=O)c1ccccc1NC(=O)CSc1nnc(COc2ccccc2)n1CC | -0.5
CC1(C)CC2CC(C)(CN2C(=S)NC(=O)c2ccccc2Cl)C1 (stereo unspecified) | 1 (active)
Cc1ccc(C(=O)NC(=S)Nc2ccccc2C(F)(F)F)cc1C | 0
CC(C)CC(=O)Nc1ccccc1-c1nnn(CC(=O)N2CCc3ccccc3C2)n1 | 0
C=CCCCCCCCCc1nc(=S)[nH][nH]1 | 1 (active)
COc1cccc(-n2c(SCC(=O)NCCC3=CCCCC3)nc3n[nH]c(C)c3c2=N)c1 | -0.5
CCCOC(=S)NC(=O)c1sc2ccccc2c1Cl | 1 (active)
O=C1CC(C(=O)Nc2ccc(Br)cc2)C2(CCCC2)O1 (stereo unspecified) | 1 (active)
O=C(Nc1ccc(N2CCCCC2)c(Cl)c1)c1ncn[nH]1 | 0
CCCCN(CCCC)C(=O)CSc1nnc2n(C)c(=O)c3c4c(sc3n12)CCCC4 | -0.5
COc1ccc(C)cc1NC(=O)Nc1ccccc1 | 1 (active)
CC12CCC(C(=O)N3CCCc4ccccc43)(CC1=O)C2(C)C (stereo unspecified) | 0
Cc1cccc(-c2nc(CN3CCCC(C(=O)NC4CCCCC4)C3)c(C)o2)c1 (stereo unspecified) | -1 (active)
CCCCn1nc(C(=O)N2CCc3ccccc32)c2ccccc2c1=O | -1 (active)
Cc1ccc(C(=O)CC(=O)c2cc(Cl)ccc2O)cc1 | 0
Brc1ccccc1-c1nnc2sc(-c3ccc4c(c3)OCCO4)nn12 | -1 (active)
COc1ccc(C(=O)C2C(c3ccc(-c4ccccc4[N+](=O)[O-])o3)NC(=O)NC2(O)C(F)(F)F)cc1 (stereo unspecified) | -1 (active)
CC(C)C(=O)Nc1cccc(NC(=O)c2cc3ccccc3o2)c1 | 0
CCCCOc1ccccc1C1C(C(=O)OC)=C(C)N(C)C(C)=C1C(=O)OC | -1 (active)
CC(=O)c1cccc(NC(=S)NC(=O)c2cccc(Cl)c2)c1 | 1 (active)
Cc1ccc(C)c(NC(=S)c2nc3ccccc3s2)c1 | 0

Compound | manual score
CCOC(=O)c1cccc(NC(=O)CSc2nnc(-c3cccnc3)n2C)c1 | 0
CC1=C(C(=O)OCC2CCCO2)C(c2ccc(C)o2)C2=C(CC(c3ccc(F)cc3)CC2=O)N1 (stereo unspecified) | -1 (active)
O=C(NC(=S)Nc1ccccc1N1CCCC1)c1ccccc1[N+](=O)[O-] | 0
CCC(C)n1c(=S)[nH]c2c(sc3ccc([N+](=O)[O-])cc32)c1=O (stereo unspecified) | 1 (active)
Cc1c(C#N)c2ncn(CC#N)c(=O)c2n1-c1ccccc1 | 0
CCC(CC)c1nnc(NC(=O)c2ccc3ccccc3n2)s1 | 0
CCCC(=O)Nc1ccc(NC(=O)C2CC2)cn1 | 0
Cn1c(NCc2cccc(Br)c2)nc2ccccc21 | -1 (active)
COc1ccc(CN(CCC#N)C(=S)NC(=O)c2ccccc2)cc1 | 1 (active)
CC(C)COn1c(=S)[nH]c2ccccc2c1=O | 1 (active)
Cc1nc(/N=C(\N)NC(=O)c2ccccc2)nc2ccccc12 | 0
COc1ccc(NC(=S)NC(NC(=O)/C=C/c2ccccc2)C(Cl)(Cl)Cl)cc1 (stereo unspecified) | 1 (active)
OC(CN1C2=NCCCN2c2ccccc21)c1ccc(Br)cc1 (stereo unspecified) | -1 (active)
CCC1CCCCN1C(=O)c1cc2cc(Br)ccc2oc1=O (stereo unspecified) | 0
COc1ccc(NC(=O)C(=O)NNC(=O)c2cccs2)c(OC)c1 | 1 (active)
Cc1ccccc1-c1nc(CN2CCC(C(=O)NCCCN3CC(C)CC(C)C3)CC2)c(C)o1 (stereo unspecified) | -1 (active)
CNC(=S)N/N=C(\C)c1ccc(C)c(C)c1 | 0
CCn1c(-c2cc3c(C(F)(F)F)nn(C)c3s2)n[nH]c1=S | 0
Cc1cc(N2CCC(C)CC2)n2ncc(-c3ccccc3)c2n1 | 0
Cc1ccc(NC2=NC(=S)N(CC#N)C23CCCCC3)cc1 | 0
O=c1[nH]c(NCCO)nc2c1C1(CCCCC1)Cc1ccccc1-2 | 0
COC(=O)c1ccc(CSc2nnc(Nc3ccccc3OC)s2)o1 | 0

Compound | manual score
Cc1ccc(OCC(=O)N/N=C\c2ccc(-c3cccc(C(=O)O)c3)o2)c(C)c1 | 0
CCOC(=O)C1=C(O)C(=O)N(c2ccc(S(N)(=O)=O)cc2)C1c1ccccc1 (stereo unspecified) | 0
CC(C)c1ccc2occ(-c3nn[nH]n3)c(=O)c2c1 | 0
Cc1cc(C)n(CC(=O)O)n1 | 0
CC1CCC(n2c(=S)[nH]c3ccccc3c2=O)CC1 (stereo unspecified) | 0.5
O=C(c1oc(=O)c2ccccc2c1-c1ccccc1)N1CCN(C2CCCCC2)CC1 | -1 (active)
Cc1nc2c(-c3ccccc3)c(C)[nH]n2c(=O)c1Cl | 0
Clc1ccccc1-c1nn2c(COc3ccccc3)nnc2s1 | 0
CC(C)N(Cc1nc(-c2ccccc2)no1)C(=O)CSc1ccccc1 | 0
Cc1cc(O)c(C(C[N+](=O)[O-])c2ccc(Cl)cc2Cl)c(=O)o1 (stereo unspecified) | 0
CC1(C)CC(=S)Nc2ccccc2S1 | 0
CCOC(=O)Cc1csc(NC(=S)NC(=O)c2ccccc2)n1 | 1 (active)
CC(C)c1nc(=S)n(-c2ccccc2)[nH]1 | 0
COc1ccccc1Nc1ccc(Nc2ccccc2OC)nn1 | 1 (active)
COC(=O)CSc1nnc(SCc2ccc(OC)cc2)s1 | 0
CC1CCN(C(C(=O)Nc2ccc3c(c2)OCO3)c2ccccc2)CC1 (stereo unspecified) | -1 (active)
FC(F)(F)c1cnc(NNC(=S)Nc2ccccc2Cl)c(Cl)c1 | 1 (active)
Cc1ccccc1N=Nc1ccc(O)c2ncccc12 | 0
CC(C)N=c1scc(-c2cccs2)n1/N=C/c1ccc(O)c(O)c1O | 0
CCOC(=O)C1CCCN(C(=O)c2cc(-c3ccccc3)on2)C1 (stereo unspecified) | 0
O=C(NCCCCNC(=O)c1cccnc1)c1cccnc1 | 0
O=C(NNS(=O)(=O)c1cc(Cl)cc(Cl)c1)c1sccc1-n1cccc1 | 1 (active)
